# According to PubChem BioAssay AID2313 (Broad Institute, 2010):
# The whole screen tested about 22,000 compounds, of which about 460 (2.1%) were called active. Inconclusive results (about 2%) are left out. Many of the other results were omitted from the sample, so actives are more common in it than they were. A number with no mark means an inactive call.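 Rule for the calls: active = mean inhibition across valid replicates above about 65% (limit read from the data); inconclusive = mean under the limit, yet half or more replicates past it; inactive = the rest.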
# Experiment: Hedgehog pathway signaling inhibitors, primary screen, luminescence, Shh-LIGHT2 cells, Gli-luciferase (AID 2313);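 note: pathway switched on by Shh-conditioned medium diluted 1 in 25 in low serum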
# Settings: Shh-LIGHT2 Gli-luciferase reporter, 30 h; stronger effect = higher value
row,SMILES,inhibition
1,COc1ccc(S(=O)(=O)Nc2cccc3c2O[C@@H](CN(C)S(=O)(=O)c2c(C)noc2C)[C@@H](C)CN([C@H](C)CO)C3=O)cc1,24.8%
2,C[C@@H]1CN([C@H](C)CO)C(=O)Cc2cc(NS(=O)(=O)c3ccc(Cl)cc3)ccc2O[C@@H]1CN(C)C,-10.8%
3,C[C@@H]1CN([C@H](C)CO)C(=O)Cc2cc(NC(=O)Nc3ccccc3)ccc2O[C@H]1CN(C)Cc1ccc(Cl)c(Cl)c1,-42%
4,Cc1ccc(-n2nnnc2-c2cnn(-c3ccccc3)c2C)cc1,88.7% (active)
5,CCCN(C)C[C@H]1OCCCC[C@@H](C)Oc2ccc(N(C)C)cc2C(=O)N([C@H](C)CO)C[C@@H]1C,-12.9%
6,C[C@H](CO)N1C[C@H](C)[C@H](CN(C)CC2CC2)Oc2ccc(NS(=O)(=O)c3ccccc3)cc2CC1=O,-5.84%
7,C[C@@H]1CCCCO[C@H](CN(C)C(=O)NC2CCCCC2)[C@@H](C)CN([C@H](C)CO)C(=O)c2cc(NS(C)(=O)=O)ccc2O1,-30.2%
8,Cc1ccc(S(=O)(=O)N(C)C[C@H]2Oc3ccc(NC(=O)C4CC4)cc3C(=O)N([C@H](C)CO)C[C@H]2C)cc1,2.25%
9,CC(C)NC(=O)Nc1ccc2c(c1)C(=O)N([C@H](C)CO)C[C@H](C)[C@@H](CN(C)CC1CCCCC1)OCCCC[C@@H](C)O2,-21.5%
10,C[C@H]1CN([C@@H](C)CO)C(=O)c2cccc(NS(=O)(=O)c3cccs3)c2O[C@H]1CN(C)C(=O)Nc1ccccc1,26.6%
11,Cc1cc(C(=O)Nc2cccc3c2O[C@@H](CN(C)Cc2ccncc2)[C@@H](C)CN([C@@H](C)CO)C3=O)n(C)n1,-8.53%
12,COCc1nc2c([nH]1)C(c1ccccc1COc1ccc(Cl)cc1)C(C#N)=C(N)O2 (stereo unspecified),-16.6%
13,Cc1cc(=O)[nH]c(SCc2cn3c(C)cc(C)nc3n2)n1,-20.5%
14,COc1ccc(NC(=O)Nc2ccc3c(c2)CC(=O)N([C@@H](C)CO)C[C@@H](C)[C@@H](CN(C)Cc2ccc(C(F)(F)F)cc2)O3)cc1,13.9%
15,Cc1noc(C)c1NC(=O)Nc1ccc2c(c1)C(=O)N([C@H](C)CO)C[C@H](C)[C@H](CN(C)Cc1ccncc1)OCCCC[C@@H](C)O2,0.0543%
16,COc1ccc(S(=O)(=O)Nc2ccc3c(c2)CC(=O)N([C@H](C)CO)C[C@H](C)[C@H](CN(C)CC2CC2)O3)cc1,-6.58%
17,O=C1C=C(SCC(=O)c2ccccc2)SC(c2ccc(Cl)cc2)C1 (stereo unspecified),82.7% (active)
18,CC(C)NC(=O)N(C)C[C@@H]1Oc2ccc(NC(=O)C3CCCCC3)cc2CC(=O)N([C@H](C)CO)C[C@@H]1C,-27.5%
19,COc1ccc(NC(=O)Nc2ccc3c(c2)CC(=O)N([C@H](C)CO)C[C@H](C)[C@H](CN(C)S(=O)(=O)c2ccc(OC)cc2)O3)cc1,15.7%
20,COc1ccc(CN(C)C[C@H]2OCCCC[C@@H](C)Oc3ccc(NC(=O)Nc4cccc5ccccc45)cc3C(=O)N([C@H](C)CO)C[C@@H]2C)cc1,17.8%
21,COc1ccc(S(=O)(=O)N(C)C[C@H]2Oc3c(NC(=O)Nc4ccc5c(c4)OCO5)cccc3C(=O)N([C@H](C)CO)C[C@@H]2C)cc1,18.1%

row,SMILES,inhibition
1,C[C@@H]1CN([C@@H](C)CO)C(=O)c2cc(NC(=O)c3ccncc3)ccc2O[C@@H]1CN(C)Cc1ccncc1,9.73%
2,S=c1nc2c(cnn2-c2ccccc2)c(Nc2ccccc2)[nH]1,-7.49%
3,Cc1ccc2nc(C)c3c(c2c1)N(c1ccccc1)CC3,34.9%
4,COc1ccc(S(=O)(=O)N(C)C[C@H]2Oc3ccc(NC(=O)Nc4c(C)noc4C)cc3C(=O)N([C@@H](C)CO)C[C@@H]2C)cc1,14.6%
5,Cc1ccoc1CC[N+](C)(C)C,-11.8%
6,C[C@H]1CN([C@@H](C)CO)C(=O)Cc2cc(NC(=O)CCC(F)(F)F)ccc2O[C@H]1CN(C)C(=O)NC1CCCCC1,-30.3%
7,Cc1ccc(NC(=O)C2C3C=CC(C3)C2C(=O)O)cc1 (stereo unspecified),-27.3%
8,COc1c2c(cc3occ(-c4ccc5c(c4)OCO5)c(=O)c13)OC(C)(C)C=C2,79.6% (active)
9,COc1ccc(S(=O)(=O)N(C)C[C@H]2Oc3ccc(NC(=O)C4CC4)cc3CC(=O)N([C@@H](C)CO)C[C@@H]2C)cc1,-32.4%
10,COc1ccc(NC(=S)SC)cc1OC,-54.6%
11,CC[C@]1(O)C[C@@H]2CN(CCc3c([nH]c4ccccc34)[C@@](C(=O)OC)(c3cc4c(cc3OC)N(C)[C@H]3[C@@](O)(C(=O)OC)[C@H](OC(C)=O)[C@]5(CC)C=CCN6CC[C@]43[C@@H]65)C2)C1,88.5% (active)
12,C[C@@H]1CN([C@H](C)CO)C(=O)c2cccc(NC(=O)Nc3cccc4ccccc34)c2O[C@@H]1CN(C)Cc1ccccc1,0.787%
13,Cc1ccc(-c2c[n+](=O)c3c(n2[O-])CCC3)cc1,-26.9%
14,COc1ccc(CN(C)C[C@H]2Oc3c(NC(=O)C4CC4)cccc3C(=O)N([C@@H](C)CO)C[C@H]2C)cc1,-3.41%
15,C[C@@H]1CN([C@H](C)CO)C(=O)c2cc(NS(=O)(=O)c3ccc(F)cc3)ccc2O[C@H]1CN(C)C(=O)Nc1cccc2ccccc12,-17%
16,C[C@@H]1CN([C@H](C)CO)C(=O)Cc2cc(NC(=O)C3CCCCC3)ccc2O[C@@H]1CN(C)S(C)(=O)=O,-14.6%
17,C[C@@H]1CC[C@]2(C(=O)O)CC[C@]3(C)C(=CCC4[C@@]5(C)CC[C@H](O)[C@](C)(C(=O)O)C5CC[C@]43C)C2[C@]1(C)O (stereo partly specified),-18.2%
18,C[C@@H]1CN([C@H](C)CO)C(=O)c2cccc(NC(=O)NC3CCCCC3)c2O[C@@H]1CN(C)CC1CCCCC1,23.2%
19,C[C@H](CO)N1C[C@H](C)[C@H](CN(C)C(=O)NC2CCCCC2)Oc2c(NC(=O)C3CC3)cccc2C1=O,-11.9%
20,S=C(NCC1CC1)Nc1ccc(Cl)cc1,-35.4%
